The text below walks through data of PubChem BioAssay AID720565 (National Center for Advancing Translational Sciences (NCATS), 2013).

Where “and” joins values, the source holds several entries; their conditions need not be identical. Equal values may be shown once. Inconclusive results are not listed. Calls of active or inactive are those of the source. Calls come from the whole dose curve; as a rule, active = well fitted activation curve with a large enough effect; inconclusive = small, poorly fitted or top-dose-only effect; inactive = no such curve, though single readings can be large or run the other way.
Potency is the fitted concentration of half-maximal effect.

A short description of this experiment: qHTS for small molecules that induce genotoxicity in ELG1 expressing cells: Confirmatory Assay for Cherry-picked Compounds. For activation: % of control where 0% means no effect. Note: nearly all actives have a fitted effect of over 35% in size. Particulars: ELG1-luciferase reporter cells, luminescence, 16 h; series mostly up to 46.1 µM; activation: at the top concentration. In a few lines: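 Cells carrying the ELG1-luciferase reporter were exposed to compound for 16 hr at 37 C, 5% CO2, at 2,000 cells per well. Rise in luciferase activity, read with ONE-Glo after 30 min at room temperature, indicates genotoxic stress.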
A general note: In qHTS, concentration-response curves come from the screen itself.
With `O=c1c2ccccc2oc2ccc(-c3ccc4cc[nH]c4c3)cc12`, the Potency was 1.26 µM (active).
Regarding `O=C(CSc1nnc(-c2cccnc2)o1)Nc1ccccn1`, the Potency was 9.12 µM (active) and 8.89 µM (active).
As for `CN(Cc1ccco1)c1ncnc2ccc(-c3cccc(Cl)c3)cc12`, the “activation” value is -10.7% (inactive).
Consider `O=C1CCc2cc(NS(=O)(=O)c3ccccc3)cc3c2N1CC3`, for which the “activation” value was 25% (inactive).
`Cc1cc2ncc(-c3ccccc3)nc2cc1C`: the Potency was 1.41 µM (active).
The same measure, in the same setting: for `Cc1cc(C(=O)COC(=O)c2ccc(F)cc2)c(C)n1C` the value was 2.23 µM (active); for `O=C(NOCc1ccccc1)c1ccccc1`, 8.88 µM (active).
Turning to `O=C(CSc1nnc(-c2ccc(F)cc2)o1)Nc1ccc(S(=O)(=O)N2CCCCCC2)cc1`, the “activation” value is 7.03% (inactive).
On to `Nc1ccc(/C=C/c2ccc3cccnc3c2)cc1`, for which the Potency is 0.5 µM (active).
The same measure, in the same setting: with `COCCn1c(C)cc(C(=O)COC(=O)c2cccnc2SC)c1C` the figure was 2.23 µM (active); with `COc1cccc(-c2cc(NCc3cccs3)ncn2)c1`, 3.97 µM (active); with `C=C1C(c2ccc(C)cc2)=CCc2cc(C)cc(C)c21`, 5 µM (active).
As to `O=C1CCN(Cc2ccccc2)C=C1c1ccc2ccccc2c1`, the Potency was 14.1 µM (active).
Same read-out and setting: with `O=C(COc1ccccc1Cl)Nc1ccc(-c2nc3ccccc3s2)cc1` the figure was 28.1 µM (active); with `COc1cc(OC)cc(-c2cc3cc4c(cc3cn2)OCO4)c1`, 5.6 µM (active).
Same read-out and setting: for `O=C(Nc1ccccn1)c1sc2ccc([N+](=O)[O-])cc2c1Cl` the value was 4.99 µM (active); for `CN(C)c1ccc(-c2cc3ccccc3c(=O)o2)cc1`, 0.445 µM (active); for `CC(=O)Nc1ccc(/C=C/c2sc3ccccc3[n+]2CCCCI)cc1`, 22.3 µM (active).
Still for that read-out and setting: with `Cc1c(OCc2ccc([N+](=O)[O-])cc2)ccc2c3c(c(=O)oc12)CCC3` the figure was 2.81 µM (active); with `Cc1ccccc1-c1nnc(SCC(=O)Nc2cccnc2Cl)o1`, 3.15 µM (active); with `COc1ccc(-c2nc(-c3cccnc3)no2)cc1`, 3.97 µM (active).
For the compound `Cc1ccc(NC(=O)c2ccc(OC(=O)c3ccco3)cc2)cc1`, the Potency was 11.5 µM (active) and 14.1 µM (active).
Regarding `COc1ccccc1/C=C/c1nc2ccccc2o1`, the Potency is 3.53 µM (active).
On the same count and under the same terms, for `O=C(NC1CCCC1)c1cc(-c2cccs2)on1` the value was 15.8 µM (active); for `O=C(Nn1c(SCc2ccc([N+](=O)[O-])cc2)nc2ccccc2c1=O)c1ccc(F)cc1`, 5 µM (active); for `CC(/C=C/C(=O)NO)=C\[C@@H](C)C(=O)c1ccc(N(C)C)cc1`, 0.629 µM (active).
Turning to `O=C(Nc1cc(Cl)ccc1Cl)c1ccc(OC(=O)c2ccco2)cc1`, the “activation” value was -16.4% (inactive).
`Cc1ccc(C)c(N2CCN(C(=O)CCc3nc(-c4cccc(Cl)c4)no3)CC2)c1`: the Potency is 12.5 µM (active).
On to `Cc1nc(Nc2nc3ccccc3o2)nc2c1CCCC2`, for which the Potency was 0.706 µM (active).
Turning to `CNC(=O)c1cc(-c2cccs2)on1`, the “activation” value is 11.9% (inactive).
For the compound `O=C(/C=C/C#Cc1cccc(NS(=O)(=O)c2ccccc2)c1)NO`, the Potency was 3.15 µM (active).
Still for that read-out and setting: for `COc1ccc([C@H]2Cc3cc(O)cc(O)c3C(=O)O2)cc1O` the value was 11.2 µM (active); for `Cn1cccc1C(=O)OCC(=O)Nc1ccc2c(c1)OCCO2`, 0.706 µM (active).
`COc1ccc(/C=C/c2ccc3ccccc3n2)c(OC)c1`: the Potency was 0.25 µM (active).
Same read-out and setting: with `Cc1nc2cc(-c3ccccc3)nn2c(N)c1-c1ccccc1` the figure was 0.629 µM (active).
The same measure, in the same setting: with `COc1ccc2cc(C[C@@H]3CC[C@@H](CO)O3)ccc2c1` the figure was 12.5 µM (active).
Take `CCn1c(C)cc(C(=O)COC(=O)c2cccnc2SC)c1C`: the Potency was 9.96 µM (active).
Regarding `Cc1ccnc(NC(=S)N2CCN(c3ccc(N)cc3)CC2)c1`, the Potency was 14.1 µM (active).
